High-throughput results: PubChem, National Center for Advancing Translational Sciences (NCATS)
HT1080 IDH1KD tx: qHTS for induction of synthetic lethality in tumor cells producing 2HG: qHTS for the HT-1080-IDH1KD cell line | HT-1080 IDH1 knockdown viability, ATP luminescence, 48 h | Potency, µM (top dose mostly 46.1 µM), actives largely listed as cytotoxic | 360,000 compounds, 2% hits
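HT-1080-IDH1KD cells (IDH1 knocked down), 750/well in RPMI with 5% FBS, treated with compound 48 h at 37 degrees C. Viability by CellTiter-Glo luminescence, normalised to DMSO and no-cell wells; concentration-response curves classed.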
KB-3-1 tox: qHTS assay for MDR1-selective chemotherapeutics: Primary screen using the parental adenocarcinoma cell KB-3-1; Potency, µM (doses to about 46.1 µM), usual class: cytotoxic; AID 1347075, 2019; KB-3-1 viability, CellTiter-Glo ATP luminescence, 72 h; 400,000 compounds, 1.4% hits; also: nearly all actives have a fitted effect of over 60% in size
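Parental KB-3-1 viability, qHTS format: 72 h compound exposure, 37 °C; CellTiter-Glo; media-only wells and DMSO plates as controls; concentration-effect fits on corrected data.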
KB-V1 cytotox: qHTS assay for MDR1-selective chemotherapeutics: Primary screen using the drug-selected MDR subline cells KB-V1; 400,000 compounds, 3.4% hits; Potency, µM (doses to about 46.1 µM), hits mostly cytotoxic; KB-V1 MDR cells viability, CellTiter-Glo, 72 h; also: nearly all actives have a fitted effect of over 60% in size
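Cytotoxicity toward P-gp-expressing KB-V1 cells was determined as loss of CellTiter-Glo luminescence after 72 h at 37 degrees C. Compounds were tested in quantitative HTS format across a concentration range, with curves fitted to normalized data.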
HT1080-NT tox: qHTS for induction of synthetic lethality in tumor cells producing 2HG: qHTS for the HT-1080-NT fibrosarcoma cell line; HT-1080-NT fibrosarcoma viability, CellTiter-Glo ATP luminescence, 48 h; 360,000 compounds, 1.6% hits; Potency, µM (highest dose often 46.1 µM), usual class: cytotoxic;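 also: NT is the 2HG producing partner of a matched IDH1 knockdown line; nearly all actives have a fitted effect of over 55% in size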
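Fibrosarcoma NT cells, 750 per well in 5% FBS RPMI, were exposed to compound for 48 hours. Viability: CellTiter-Glo luminescence.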
IL-1B inflam inh: qHTS for Inhibitors of Inflammasome Signaling: IL-1-beta AlphaLISA Primary Screen; 360,000 compounds, 4.7% hits; AID 743279, 2014; THP-1 LPS/ATP IL-1B secretion, AlphaLISA, 16 h; stronger effect = lower value; activity change, % at 57.5 µM; in the data active = activity change below about -50%; inconclusive = mostly about -30% to -49%
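THP-1 cells pretreated 1 hr with compounds (up to 57.5 uM final), then stimulated with LPS (250 ng/mL final) plus ATP (1.25 mM final); secreted IL-1B measured by AlphaLISA after 16 hr, decreased signal indicating inhibition.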
Of the large screens only hits and unclear results are named; the others gave an inactive call. The list is not random: actives were taken first. Their share in the collection is about 8.8%. Unless noted, calls follow the shape of the dose curve; as a rule, active = well fitted curve in the direction sought with a large enough effect; inconclusive = small, poorly fitted or top-dose-only effect, or another doubt; inactive = no such curve, though single readings can be large; an effect the other way counts as inactive or inconclusive.

COCCNC(=O)c1c(NC(=O)c2ccc(Br)o2)n(Cc2ccccc2)c2nc3ccccc3nc12	KB-V1 cytotox 11.6µM
O=c1c2ccccc2sn1-c1ccc(Cl)cc1	HT1080 IDH1KD tx inconclusive, HT1080-NT tox inconclusive, IL-1B inflam inh -106
Clc1ccc2c(c1)C(OC1CN3CCC1CC3)c1ccccc1CS2 (stereo not drawn)	HT1080 IDH1KD tx inconclusive, KB-3-1 tox inconclusive, KB-V1 cytotox 16.4µM, IL-1B inflam inh -104.3
Oc1c(Br)cc(Br)cc1Br	none
OCC1OC(n2cnc3cc(Cl)c(Cl)cc32)C(O)C1O (stereo not drawn)	HT1080 IDH1KD tx inconclusive, HT1080-NT tox inconclusive, IL-1B inflam inh inconclusive
O=Cc1ccccc1	none (no result: HT1080 IDH1KD tx, HT1080-NT tox, IL-1B inflam inh)
FC(F)(F)c1cccc(C2NCc3ccccc3-n3cccc32)c1 (stereo not drawn)	HT1080 IDH1KD tx inconclusive, IL-1B inflam inh -88.2
COc1cc([N+](=O)[O-])c2ncccc2c1[N+](=O)[O-]	HT1080 IDH1KD tx 7.3µM, KB-3-1 tox inconclusive, KB-V1 cytotox 16µM, HT1080-NT tox 15µM, IL-1B inflam inh -117
CN1/C(=C\C=Nc2ccccc2)C(C)(C)c2ccccc21	none
O=[N+]([O-])c1cccc(CN2CC=C(c3ccc(F)cc3)CC2)c1	KB-3-1 tox 9.2µM
Oc1ccc(C2NCc3ccccc3-n3cccc32)cc1Cl (stereo not drawn)	none
Cn1cnc(CCN)c1	none
Cc1ccccc1OCC(=O)N1CCN(CCc2ccccn2)CC1	KB-3-1 tox inconclusive (no result: HT1080 IDH1KD tx, HT1080-NT tox, IL-1B inflam inh)
CCCCCn1c(=O)c(C(=O)NC(C)c2ccccc2)c(O)c2ccccc21 (stereo not drawn)	KB-V1 cytotox inconclusive
Cc1ccc(C2=NC(C)(C)N3C2C3c2ccc([N+](=O)[O-])cc2)cc1 (stereo not drawn)	KB-3-1 tox inconclusive, KB-V1 cytotox 18µM
O=C(CCCc1ccc(N(CCCl)CCCl)cc1)NCc1ccccc1	HT1080 IDH1KD tx 23.1µM, HT1080-NT tox inconclusive
CCOC(=O)C1(CCc2ccccc2)CCN(C(C)CSC)CC1 (stereo not drawn)	none
C=C(C)[C@@H]1CC[C@]2(C(=O)O)CC[C@]3(C)[C@H](CC[C@@H]4[C@@]5(C)CC[C@H](O)C(C)(C)[C@@H]5CC[C@]43C)[C@@H]12	none
CN(C(=O)Oc1cccc2cccnc12)c1ccccc1	KB-V1 cytotox inconclusive
COc1ccc(-c2nc3ccccc3c(=O)n2-c2ccc(OC)cc2)cc1	none
Oc1c(Br)c(Br)c(Br)c(Br)c1Br	HT1080 IDH1KD tx inconclusive, HT1080-NT tox 26µM
N#Cc1c(Br)n(C2OC(CO)C(O)C2O)c2ncnc(N)c12 (stereo not drawn)	HT1080 IDH1KD tx 3.26µM, KB-3-1 tox inconclusive, KB-V1 cytotox inconclusive, HT1080-NT tox 7.31µM, IL-1B inflam inh -68.9
COCCCNC(=O)c1c(NC(=O)c2ccco2)n(Cc2ccccc2)c2nc3ccccc3nc12	HT1080 IDH1KD tx inconclusive, HT1080-NT tox inconclusive
O=C(NCC1=C(c2cccc3ccccc23)C[C@@H]2CC[C@H]1N2Cc1ccco1)c1ccc([N+](=O)[O-])cc1	HT1080 IDH1KD tx inconclusive, HT1080-NT tox inconclusive, IL-1B inflam inh -62
CC(C)NS(=O)(=O)c1ccc(OCC(=O)N2CCN(Cc3ccc4c(c3)OCO4)CC2)c(Cl)c1	HT1080 IDH1KD tx inconclusive, HT1080-NT tox inconclusive
C[C@H]1[C@@H](OS(=O)(=O)O)C[C@@H]2C[C@H]([C@@H](O)c3cc(=O)[nH]c(=O)[nH]3)NC3=NC[C@H]1N32	KB-3-1 tox 1.03µM, KB-V1 cytotox 2.06µM, HT1080-NT tox 2.06µM (no result: HT1080 IDH1KD tx)
NC(=O)c1c(Br)n(C2OC(CO)C(O)C2O)c2ncnc(N)c12 (stereo not drawn)	HT1080 IDH1KD tx 7.31µM, KB-3-1 tox 4.11µM, KB-V1 cytotox 9.2µM, HT1080-NT tox inconclusive, IL-1B inflam inh -75.7
CN1/C(=C\C=C2C(=O)NC(=O)NC2=O)C(C)(C)c2ccccc21	HT1080 IDH1KD tx inconclusive, KB-3-1 tox 5.17µM, KB-V1 cytotox inconclusive, HT1080-NT tox inconclusive
C#CCN1C(=O)C(O)(CC(=O)c2ccc(OC)c(OC)c2)c2ccccc21 (stereo not drawn)	HT1080 IDH1KD tx inconclusive, KB-3-1 tox inconclusive, KB-V1 cytotox 18.4µM
Nc1ncnc2c1ncn2[C@@H]1O[C@@H]2COP(O)(=S)O[C@H]2[C@H]1O (stereo partly drawn)	none (no result: HT1080 IDH1KD tx, HT1080-NT tox, IL-1B inflam inh)
COc1ccc(C(CNC(=O)Cc2ccc(Cl)c(Cl)c2)N(C)C)cc1 (stereo not drawn)	KB-V1 cytotox inconclusive, IL-1B inflam inh -51
Cc1ccc(-n2sc3ccccc3c2=O)cc1	HT1080 IDH1KD tx inconclusive, KB-3-1 tox inconclusive, KB-V1 cytotox inconclusive, HT1080-NT tox inconclusive, IL-1B inflam inh -103
CCCCn1c(O)c(/C(CC)=N/N2CCCCC2c2cccnc2)c(=O)[nH]c1=S (stereo not drawn)	HT1080 IDH1KD tx inconclusive, HT1080-NT tox inconclusive, IL-1B inflam inh -63.7
CCOC(=O)C(O)(c1ccc(N(CC)S(=O)(=O)c2ccc(C)cc2)cc1)C(F)(F)F (stereo not drawn)	KB-V1 cytotox 18.4µM
COCCNC(=O)c1c(N)n(CCC(C)C)c2nc3ccccc3nc12	KB-V1 cytotox 16.4µM, IL-1B inflam inh -115.9
CCOC(=O)CC(NC(=O)C(Cc1ccc(N(CCCl)CCCl)cc1)NC(C)=O)C(=O)OCC (stereo not drawn)	HT1080 IDH1KD tx inconclusive, HT1080-NT tox inconclusive, IL-1B inflam inh -78.7
CN1CCCC(C(=O)c2ccc(Cl)cc2)C1 (stereo not drawn)	none
O=P1(Nc2ccc(F)cc2)COc2ccccc2OC1	none
CC(=O)NC(Cc1ccc(N(CCCl)CCCl)cc1)C(=O)NC(C(=O)O)C(C)C (stereo not drawn)	none
Cc1cc(OCC(=O)N[C@H](C(=O)O)c2ccccc2)c2c3c(c(=O)oc2c1)CCC3	KB-V1 cytotox inconclusive
Cc1cc(OCC(=O)N2CCC(C(N)=O)CC2)c2c3c(c(=O)oc2c1)CCCC3	none
CN1CCN(c2cc(N3CCCCCC3)c(F)cc2[N+](=O)[O-])CC1	KB-V1 cytotox inconclusive, IL-1B inflam inh -56.5
O=c1c2ccccc2nc(/C=C\c2ccc(F)cc2)n1-c1ccccc1F	KB-3-1 tox inconclusive (no result: HT1080 IDH1KD tx, HT1080-NT tox, IL-1B inflam inh)
CCN(c1ccc(C(O)(C(=O)OC)C(F)(F)F)cc1)S(=O)(=O)c1ccc(C)cc1 (stereo not drawn)	KB-V1 cytotox inconclusive
COc1ccc(C(CNC(=O)Cc2ccc(Cl)c(Cl)c2)N2CCCCC2)cc1 (stereo not drawn)	none (no result: KB-3-1 tox, KB-V1 cytotox)
